A short description of experiment [1]: Quantitative High-Throughput drug screen in 47 multiple myeloma cell lines against the NCATS MIPE library collection: JJN3_DSMZ cell viability assay (AID 1918966; note: nearly all actives have a fitted effect of over 50% in size; note: potency is the fitted concentration of half-maximal effect). In short, it runs like this:
(§1)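 Primary qHTS used for cherry-picking: cells at 500/well, library compounds for 48 h (37C, 5% CO2), luminescent ATP assay.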

The nature of experiment [2]: Quantitative High-Throughput drug screen in 47 multiple myeloma cell lines against the NCATS MIPE library collection: Karpas25_ECACC cell viability assay (AID 1918968; note: nearly all actives have a fitted effect of over 35% in size; note: potency is the fitted concentration of half-maximal effect). In short, it runs like this:
as §1

The nature of experiment [3]: Quantitative High-Throughput drug screen in 47 multiple myeloma cell lines against the NCATS MIPE library collection: KMS27_JCRB cell viability assay (AID 1918970). Note: nearly all actives have a fitted effect of over 30% in size. Note: potency is the fitted concentration of half-maximal effect. In a few lines: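 Luminescent ATP read-out (CellTiter-Glo, 5 min at room temperature) after 48 h compound exposure of 500 KMS27_JCRB cells per well; DMSO wells define full viability and media-only wells zero.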

Experiment [4] in a line: Quantitative High-Throughput drug screen in 47 multiple myeloma cell lines against the NCATS MIPE library collection: KMS12BM_JCRB cell viability assay (AID 1918971). Note: nearly all actives have a fitted effect of over 35% in size. Note: potency is the fitted concentration of half-maximal effect. In short, it runs like this: (§2)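 Myeloma cells (500 per well) were exposed to MIPE 4.0 compounds by pin transfer and incubated 48 hours at 37C, 5% CO2. Viability was read as ATP by CellTiter-Glo luminescence, normalised to DMSO (100%) and media-only (0%) wells.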

The nature of experiment [5]: Quantitative High-Throughput drug screen in 47 multiple myeloma cell lines against the NCATS MIPE library collection: KMS12PE_JCRB cell viability assay (AID 1918972). Note: nearly all actives have a fitted effect of over 30% in size. Note: potency is the fitted concentration of half-maximal effect. In short, it runs like this: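 CellTiter-Glo ATP luminescence gave viability after 48 h compound treatment at 37C of 500 multiple myeloma cells per well. Normalisation used DMSO-only wells as 100% and media-only wells as 0% viability; primary qHTS of approved and investigational drugs.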

Experiment [6] can be described thus: Quantitative High-Throughput drug screen in 47 multiple myeloma cell lines against the NCATS MIPE library collection: KMS26_JCRB cell viability assay (AID 1918975). Note: nearly all actives have a fitted effect of over 45% in size. Note: potency is the fitted concentration of half-maximal effect. In short, it runs like this: as §2
Experiment [7] can be described thus: Quantitative High-Throughput drug screen in 47 multiple myeloma cell lines against the NCATS MIPE library collection: MMM1_PLB cell viability assay (AID 1918976). Note: potency is the fitted concentration of half-maximal effect; nearly all actives have a fitted effect of over 35% in size. In a few lines: (§3)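 ATP-based CellTiter-Glo luminescence after 48 h drug exposure (37 °C, 5% CO2) of 500 myeloma cells per well. DMSO-only wells set 100% viability, media-only wells 0%; MIPE 4.0 library added by pin tool.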

A short description of experiment [8]: Quantitative High-Throughput drug screen in 47 multiple myeloma cell lines against the NCATS MIPE library collection: MOLP8_DSMZ cell viability assay (AID 1918977). Note: nearly all actives have a fitted effect of over 45% in size. Note: potency is the fitted concentration of half-maximal effect. In short, it runs like this: as §3
A short description of experiment [9]: Quantitative High-Throughput drug screen in 47 multiple myeloma cell lines against the NCATS MIPE library collection: MM1S_ATCC cell viability assay (AID 1918980). Note: nearly all actives have a fitted effect of over 45% in size. Note: potency is the fitted concentration of half-maximal effect. In a few lines: as §3
Experiment [10] in a line: Quantitative High-Throughput drug screen in 47 multiple myeloma cell lines against the NCATS MIPE library collection: MM1R_ATCC cell viability assay (AID 1918981). Note: nearly all actives have a fitted effect of over 35% in size. Note: potency is the fitted concentration of half-maximal effect. In a few lines:
as §3

Experiment [11] can be described thus: Quantitative High-Throughput drug screen in 47 multiple myeloma cell lines against the NCATS MIPE library collection: JIM3_ECACC cell viability assay (AID 1918963; note: nearly all actives have a fitted effect of over 35% in size; note: potency is the fitted concentration of half-maximal effect). In short, it runs like this:
as §2

Experiment [12] can be described thus: Quantitative High-Throughput drug screen in 47 multiple myeloma cell lines against the NCATS MIPE library collection: H1112_PLB cell viability assay (AID 1918967; note: nearly all actives have a fitted effect of over 30% in size; note: potency is the fitted concentration of half-maximal effect). In a few lines: as §1
Experiment [13] in a line: Quantitative High-Throughput drug screen in 47 multiple myeloma cell lines against the NCATS MIPE library collection: NCIH929_DSMZ cell viability assay (AID 1918978). Note: nearly all actives have a fitted effect of over 35% in size. In short, it runs like this: as §3
Experiment [14] can be described thus: Quantitative High-Throughput drug screen in 47 multiple myeloma cell lines against the NCATS MIPE library collection: OCIMY1_PLB cell viability assay (AID 1918979). Note: nearly all actives have a fitted effect of over 35% in size. In a few lines: as §3
Experiment [15] can be described thus: Quantitative High-Throughput drug screen in 47 multiple myeloma cell lines against the NCATS MIPE library collection: KMS20_JCRB cell viability assay (AID 1918973). Note: nearly all actives have a fitted effect of over 45% in size. In a few lines:
as §1

A short description of experiment [16]: Quantitative High-Throughput drug screen in 47 multiple myeloma cell lines against the NCATS MIPE library collection: KMS21BM_JCRB cell viability assay (AID 1918974). Note: potency is the fitted concentration of half-maximal effect. To be noted: ATP luminescence, 48 h; viability: at 45.8 µM (top of the series). In a few lines:
as §1

A short description of experiment [17]: Quantitative High-Throughput drug screen in 47 multiple myeloma cell lines against the NCATS MIPE library collection: JIM1_ECACC cell viability assay (AID 1918964). In a few lines: as §1

Records with an inconclusive call do not appear. Active and inactive are the calls of the source. Calls come from the whole dose curve; as a rule, active = well fitted curve in the direction sought with a large enough effect; inconclusive = small, poorly fitted or top-dose-only effect, or another doubt; inactive = no such curve, though single readings can be large; an effect the other way counts as inactive or inconclusive.

Take `COc1cc2ncnc(Nc3cccc(Cl)c3)c2cc1OC`: the Potency was 33.2 µM (active) in experiment [1]; 20.9 µM (active) in experiment [2]; 29.6 µM (active) in [3]; 26.4 µM (active) in experiment [4]; 20.9 µM (active) in experiment [5]; 23.5 µM (active) in [6]. The Potency in experiment [7] was 11.8 µM (active); in experiment [8], 20.9 µM (active); in experiment [9], 0.0743 µM (active); in [10], 20.9 µM (active).
In the case of `CN1CCN(c2c(F)cc3c(=O)c(C(=O)O)cn4c3c2OCN4C)CC1`, the Potency entry in [11], in [12], in [2], in experiment [5], in experiment [8] and in experiment [13] was “inactive” in each case. Also, the Potency result in experiment [14], in experiment [9] and in experiment [10] was “inactive” in each case.
With `NC(=O)N1c2ccccc2CC(=O)c2ccccc21`, the Potency result in experiment [11], in experiment [12], in [2], in [3], in experiment [5] and in [15] was “inactive” in each case. For the same compound, the Potency entry in experiment [6], in experiment [8], in [13] and in [10] was “inactive” throughout.
As to `O=S(=O)(c1cccc2cnccc12)N1CCCNCC1`, the Potency in [12] was 16.6 µM (active). Besides, the Potency result in experiment [5], in experiment [15], in experiment [14] and in [10] was “inactive” throughout.
With `CCN(CC)CC#CCOC(=O)C(O)(c1ccccc1)C1CCCCC1` (centres undefined), the Potency entry in experiment [11], in [12], in [4], in experiment [8], in experiment [13] and in [14] was “inactive” throughout. Also, the Potency entry in experiment [10] is “inactive”. Besides, the Potency in [5] is 26.4 µM (active); in experiment [16], 4.69 µM (active).
As to `S=P(N1CC1)(N1CC1)N1CC1`, the Potency entry in experiment [11], in [2], in experiment [5], in experiment [6] and in [14] was “inactive” throughout. The Potency was 0.0118 µM (active) in experiment [1], 18.7 µM (active) in experiment [9] and 18.7 µM (active) in experiment [10].
`Nc1[nH]c(=O)ncc1F`: the Potency entry in experiment [11], in [1], in experiment [12], in experiment [2], in experiment [3] and in experiment [4] was “inactive” each time. The Potency entry in experiment [5], in [8], in experiment [13], in experiment [14] and in [10] was “inactive” in each case. Further, the Potency in [7] was 8.33 µM (active).
With `CCOc1cc(N)c(Cl)cc1C(=O)NCC1CN(Cc2ccc(F)cc2)CCO1` (centres undefined), the Potency result in experiment [11], in [1], in experiment [12], in experiment [2], in experiment [3] and in [5] was “inactive” each time. The Potency entry in [8], in experiment [13], in experiment [14] and in [10] was “inactive” throughout.
For `Cc1ccnc2c1NC(=O)c1cccnc1N2C1CC1`, the Potency result in experiment [17], in experiment [1], in experiment [4], in [5], in [6] and in experiment [8] was “inactive” in each case. For the same compound, the Potency entry in experiment [14] and in experiment [10] was “inactive” in each case. Moreover, the Potency in [3] is 1.87 µM (active); in [9], 4.69 µM (active).
In the case of `C[C@@H]1CN(c2c(F)c(N)c3c(=O)c(C(=O)O)cn(C4CC4)c3c2F)C[C@H](C)N1`, the Potency result in experiment [11], in experiment [12], in experiment [2], in [4], in [5] and in experiment [8] was “inactive” in each case. For the same compound, the Potency entry in experiment [13] and in experiment [9] was “inactive” throughout.
Regarding `Nc1nc(N)c2nc(CNc3ccc(C(=O)NC(CCC(=O)O)C(=O)O)cc3)cnc2n1` (centres undefined), the Potency is 0.0418 µM (active) in experiment [11], 0.0264 µM (active) in experiment [6] and 0.0132 µM (active) in experiment [9]. The Potency result in experiment [2], in [8], in experiment [13] and in [14] was “inactive” in each case.
On to `Cc1ncc([N+](=O)[O-])n1CCO`, for which the Potency result in [11], in experiment [1], in experiment [12], in experiment [2], in experiment [3] and in [5] was “inactive” throughout. The Potency result in [16], in experiment [8], in [13], in experiment [14] and in experiment [10] was “inactive” throughout.

For the origin of these results see PubChem BioAssay (NCATS).
